The values that follow come from PubChem BioAssay (NCATS).

In test [1] the target is Glutathione peroxidase 1 (Homo sapiens) (UniProt P07203). Nature of the test: Primary qHTS Assay for Inhibitors of Recombinant Selenoprotein Glutathione Peroxidase 1 (GPX1) (AID 1845191). Further: nearly all actives have a fitted effect of over 65% in size. On activity, negative = inhibition: on the % scale 0 is the no-effect control and ±100 the full control effect. Put shortly: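 10 nM GPX1 + cpd, 30 min RT; start w/ 1 mM GSH, 0.5 mM cumene hydroperoxide, 0.5 mM NADPH, 100 nM GR, 0.01% BSA; buffer 50 mM Tris-HCl pH 7.5, 2 mM EDTA, 150 mM NaCl; Fl 340/450, 0 & 15 min.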
Glutathione peroxidase 1 (Homo sapiens), sequence (P07203 whole entry, looked up): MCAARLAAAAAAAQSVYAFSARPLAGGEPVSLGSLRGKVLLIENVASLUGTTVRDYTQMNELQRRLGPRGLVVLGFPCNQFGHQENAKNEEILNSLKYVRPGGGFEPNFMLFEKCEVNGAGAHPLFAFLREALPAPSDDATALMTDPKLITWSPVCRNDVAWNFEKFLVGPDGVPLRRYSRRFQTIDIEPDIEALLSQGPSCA
(In general: qHTS replaces the single test concentration by a dilution series.)

For test [2], the target named is Phospholipid hydroperoxide glutathione peroxidase GPX4 (Homo sapiens) (UniProt P36969). Nature of the test: Primary qHTS Assay for Inhibitors of Recombinant Selenoprotein Glutathione Peroxidase 4 (GPX4) (AID 1845192). Further: nearly all actives have a fitted effect of over 65% in size. On activity change, negative = inhibition: series mostly up to about 50 µM; on the % scale 0 is the no-effect control and ±100 the full control effect. Put shortly:
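NADPH consumption, followed by fluorescence at 340/450 nm between 0 and 15 min, reports GPX4 activity via coupled glutathione reductase (100 nM). Enzyme 200 nM was pre-exposed to compound 30 min; 0.5 mM cumene hydroperoxide and 1 mM GSH served as substrates.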

Test [3] concerns the target Luciferin 4-monooxygenase (Photinus pyralis) (UniProt P08659). The test is described as follows: Primary firefly luciferase (FLuc) qHTS assay for identification of artifact compounds. (AID 1845220). Further: nearly all actives have a fitted effect of over 60% in size. Further: potency means the concentration at half of the fitted maximal effect.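 On activity change, negative = inhibition: series mostly up to about 54 µM; plate controls were DMSO vehicle for no effect and no enzyme for full effect.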 Put shortly: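 Compounds sat 15 min at room temperature with 10 uM luciferin and 10 uM ATP (pH 7.6 Tris acetate). Firefly luciferase (10 nM final) was then added, and luminescence was read 5 min later. Data normalized to no-enzyme and DMSO controls were Hill-fitted.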

A short description of test [4]: Primary fluorescence-based thiol-reactive (MSTI) qHTS assay for identification of artifact compounds. (AID 1845221). Further: nearly all actives have a fitted effect of over 65% in size. Further: potency means the concentration at half of the fitted maximal effect.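 On activity change, negative = thiol reactive: series mostly up to about 54 µM; thiol-reactive compounds lower the probe fluorescence signal.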 Put shortly:
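In PBS pH 7.4 with 2% DMSO, each compound met 4 uM MSTI for one hour at ambient temperature, shielded from light, before fluorescence detection.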

The test system of test [5] is Nanoluciferase (engineered Oplophorus gracilirostris luciferase). The test is described as follows: Primary Nanoluciferase (NLuc) qHTS assay for identification of artifact compounds. (AID 1845222).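 Further: series mostly up to about 54 µM; 0% = DMSO and -100% = no enzyme.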 Put shortly:
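Luminescence from secreted NLuc (filtered, 1:55-diluted S16 cell medium) read 5 min after Nano-Glo substrate; compounds preincubated 15 min, RT. Hill fits of inhibition normalized to DMSO and no-enzyme.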

Test [6] is described as follows: Primary redox qHTS assay for identification of artifact compounds. (AID 1845223).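 Further: 0% = DMSO and 100% = reference compound.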 The method in brief:
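Amplex Red (25 uM) and HRP (250 mU/mL) in HBSS, with compounds for 15 min, then 250 uM DTT for 30 min, room temperature, dark. Fluorescence 525/598 nm read; normalized to DMSO and 10 uM DA3003; Hill fit.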

Each structure is given as a SMILES string. Unmarked numbers belong to inactive results. Inconclusive results are not listed. Calls of active or inactive are those of the source. The call rests on the fitted dose curve; in most records, active means well fitted curve in the direction sought with a large enough effect; inconclusive means small, poorly fitted or top-dose-only effect, or another doubt; inactive means no such curve, though single readings can be large; an effect the other way counts as inactive or inconclusive.

Phospholipid hydroperoxide glutathione peroxidase GPX4 (Homo sapiens), sequence (P36969 whole entry, looked up): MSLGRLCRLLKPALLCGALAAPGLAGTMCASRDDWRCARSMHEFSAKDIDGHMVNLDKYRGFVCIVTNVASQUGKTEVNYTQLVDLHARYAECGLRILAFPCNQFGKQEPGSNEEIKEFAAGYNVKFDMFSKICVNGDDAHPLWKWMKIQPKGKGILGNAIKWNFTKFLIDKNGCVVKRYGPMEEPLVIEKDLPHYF

Regarding `COc1c(C)cnc(Cn2cc(C#CCC(C)(C)O)c3c(Cl)nc(N)nc32)c1C`, the Potency entry in test [1], in test [2], in test [3], in test [4] and in test [5] was “inactive” throughout.

Turning to `CO[C@@H]1CC(OC2CCC3(C)C(CCC45CCC(C6=CC(=O)OC6)C(C)(CCC43)C5=O)C2)O[C@H](C)[C@@H]1O[C@@H]1O[C@H](CO[C@@H]2O[C@H](CO)[C@@H](O)[C@H](O)[C@H]2O)[C@@H](O)[C@H](O)[C@H]1O` (stereo not given in full), the Potency result in test [1] and in test [2] was “inactive” in each case. In test [3], the activity change, negative = inhibition is -4.2% [at 11.6 µM]. Moreover, in test [4], the activity change, negative = thiol reactive was -1.23% [at 11.5 µM]. For the same compound, the activity, negative = inhibition in test [5] was -1.95% [at 11.6 µM].

With `CC(C)=CCC/C(C)=C/COCC1OC(n2ccc(=O)[nH]c2=O)C(O)C1O` (stereo not given), the Potency result in test [1], in test [2], in test [3], in test [4] and in test [5] was “inactive” each time.

For the compound `O=C(Nc1ccccc1)N1CCC(Cc2cnc3ccccc3c2)CC1`, the Potency entry in test [1], in test [2], in test [3], in test [4] and in test [5] was “inactive” each time.

On to `CCCCOC(=O)NS(=O)(=O)c1sc(CC(C)C)cc1-c1ccc(Cn2ccnc2)cc1`, for which the Potency entry in test [1], in test [2], in test [3], in test [4] and in test [5] was “inactive” throughout.

In the case of `CCC/C=C/C(=O)O[C@H]1CC(C)(C)CC2[C@@]13[C@H](O)C[C@]1(C)[C@@]2(CCC2[C@@]4(C)CC[C@H](O[C@@H]5O[C@H](C(=O)O)[C@@H](O)[C@H](O[C@@H]6O[C@H](CO)[C@H](O)[C@H](O)[C@H]6O[C@@H]6O[C@@H](C)[C@H](O)[C@@H](O)[C@H]6O[C@@H]6OC[C@](O)(CO)[C@H]6O)[C@H]5O[C@@H]5O[C@H](CO)[C@H](O)[C@H](O)[C@H]5O)C(C)(C)C4CC[C@]21C)O[C@H]3O` (stereo not given in full), the outcome in test [1] is “inactive [at 9.52 µM]”. In addition, the activity change, negative = inhibition in test [2] is -7.28% [at 9.73 µM]; in test [3] it was 0.937% [at 11.6 µM]. In addition, the activity change, negative = thiol reactive in test [4] is 163% [at 11.5 µM]. Besides, the activity, negative = inhibition in test [5] was 2.33% [at 11.6 µM].

Consider `C=C[C@@]1(C)C=C2C(=O)C(O)=C3[C@](C)(C(=O)O)CC[C@@H]4C[C@]34[C@]2(O)C(=O)C1`, for which the Potency entry in test [1], in test [2], in test [3] and in test [5] was “inactive” throughout. Moreover, the Potency in test [4] is 13.1 µM (active).

For the compound `CCNC(=O)c1noc(-c2cc(Cl)c(O)cc2O)c1-c1ccc(OC)cc1`, the Potency entry in test [1], in test [2], in test [3], in test [4] and in test [5] was “inactive” in each case.

As for `C=C(C)[C@@H]1CC[C@]2(C(=O)O)CC[C@]3(C(=O)O)[C@H](CCC4[C@@]5(C)CCC(=O)C(C)(C)C5CC[C@]43C)C12` (stereo not given in full), the Potency entry in test [1], in test [2], in test [3], in test [4], in test [5] and in test [6] was “inactive” in each case.

In the case of `COc1cc(O)c2c(c1)/C=C/C[C@H](O)[C@H](O)C(=O)/C=C\C[C@H](C)OC2=O`, the Potency result in test [1], in test [2], in test [3], in test [4] and in test [5] was “inactive” in each case.

In the case of `O=C(NCc1ccc(OC(F)(F)F)cc1)C1c2c(F)cccc2C(=O)N1CCc1ccccn1` (stereo not given), the Potency result in test [1], in test [2], in test [3], in test [4], in test [5] and in test [6] was “inactive” in each case.

Take `Cc1nc(NC(=O)N2CCC[C@H]2C(N)=O)sc1-c1ccnc(C(C)(C)C(F)(F)F)c1`: the Potency result in test [1], in test [2], in test [3], in test [4] and in test [5] was “inactive” throughout.

In the case of `COc1ccc(CCc2nc3c(C)c(-c4c(C)noc4C)c(C)cc3n2CCN2CCOCC2)cc1`, the Potency entry in test [1], in test [2], in test [3], in test [4] and in test [5] was “inactive” each time.

Regarding `CCc1c[nH]c2ncnc(N3CC[C@](N)(CNC(=O)c4ccc(F)cc4F)C3)c12`, the Potency result in test [1], in test [2], in test [3], in test [4] and in test [5] was “inactive” in each case.

`CC(=O)OC/C(=C/C(=O)O)CC[C@@H]1C(C=O)=CC[C@@H]2C(C)(C)CCC[C@@]12C`: the Potency entry in test [1], in test [2], in test [3], in test [4] and in test [5] was “inactive” in each case.

Turning to `O=C(c1ccc(OC(F)F)c(C#Cc2ccccn2)c1)N1Cc2cccnc2C1`, the Potency entry in test [1], in test [2], in test [3], in test [4] and in test [5] was “inactive” each time.

As to `Cn1c(=O)c2c(ncn2Cc2ccc(C(C)(C)C)cc2)n(C)c1=O`, the Potency result in test [1], in test [2], in test [3], in test [4], in test [5] and in test [6] was “inactive” each time.

For `O=C(COc1ccc2ccccc2c1Br)Nc1cccnc1`, the Potency entry in test [1], in test [2], in test [4], in test [5] and in test [6] was “inactive” in each case. In addition, the Potency in test [3] was 6.01 µM (active).

With `CC1(C)CC[C@]2(C(=O)O)CC[C@]3(C)C(=CCC4[C@@]5(C)C[C@@H](O)[C@H](O)[C@@](C)(CO)C5CC[C@]43C)[C@@H]2[C@@H]1O` (stereo not given in full), the Potency result in test [1], in test [2], in test [3] and in test [5] was “inactive” in each case. In test [4], the Potency is 10.3 µM (active).

Take `Cc1ccc(N2CCN(S(=O)(=O)N3CCCCC3)CC2)c(C)c1`: the Potency result in test [1], in test [2], in test [3], in test [4], in test [5] and in test [6] was “inactive” in each case.

As to `C=C(C)C1CC(O)C(C)C12CC(O)C1(C)OC1C2O` (stereo not given), the Potency result in test [1], in test [2], in test [3], in test [4] and in test [5] was “inactive” in each case.

As to `CC(=O)O[C@H]1CC(C)(C)CC2[C@]13CO[C@@]21CCC2[C@@]4(C)CC[C@H](O[C@@H]5OC[C@H](O[C@@H]6O[C@H](CO)[C@@H](O)[C@H](O)[C@H]6O[C@@H]6OC[C@@H](O[C@@H]7O[C@H](CO)[C@@H](O)[C@H](O)[C@H]7O)[C@H](O)[C@H]6O)[C@H](O)[C@H]5O[C@@H]5O[C@H](CO)[C@@H](O)[C@H](O)[C@H]5O)[C@@](C)(CO)C4CC[C@@]2(C)[C@]1(C)C[C@H]3O` (stereo not given in full), the figures for the activity, negative = inhibition in test [1] and in test [5] were 2.15% [at 9.52 µM] and 2.8% [at 11.6 µM], respectively. The activity change, negative = inhibition was 4.48% [at 9.73 µM] in test [2] and 3.87% [at 11.6 µM] in test [3]. Also, the activity change, negative = thiol reactive in test [4] is 133% [at 11.5 µM].
